These results are taken from PubChem BioAssay AID463173 (ICCB-Longwood Screening Facility, Harvard Medical School, 2010).

Hit rate of the full screen: of about 52,000 compounds, about 1,700 (3.3%) were called active. The list comes from a sample in which actives are over-represented; it also holds similar structures and randomly drawn compounds. Values without a mark were called inactive. No stated cut-off is given here; in the data, active means survival mostly below about 52% (no sharp cut-off); inactive means mostly above about 56%.

This experiment deals with Wild type. Description: growth inhibition of S. aureus wild type versus tarO mutant, primary screen, teichoic acid synthesis inhibitors, RN4220, OD600 (AID 463173). Conditions: S. aureus RN4220 wild type/DeltatarO growth, OD600, 18 h, hits give low values, screened at 18.75 µg/mL (by protocol).
Consider `Cc1cccc(CCNC(=O)CN(c2ccc(C(C)C)cc2)S(=O)(=O)c2c(C)nn(C)c2C)c1`, for which the survival was 87%.

Consider `CCOC(=O)c1cccc(NC(=O)c2ccc3snnc3c2)c1`, for which the survival is 84%. To `Cc1ccc(NC(=O)N2CCC(CN3CCC(C)CC3)CC2)cc1F` belongs 82%; to `Cc1cccc(N2CCN(Cc3cc(=O)oc4cc(C)ccc34)CC2C)c1` (centres undefined), 84%; to `O=C(CSc1ncc2c(n1)-c1ccccc1N(Cc1ccc(F)cc1)S2(=O)=O)NCc1ccccc1`, 76%. The same measure for `Cc1cccc(N2CCN(CCNC(=O)Nc3ccc(Cl)cc3)CC2)c1C`: 87%. In the case of `CC(C)CCNC(=O)Nc1ccc2c(c1)N(C)C(=O)c1ccccc1S2`, the survival was 135%. To `COc1cc(CN(C(=O)Nc2ccccc2)c2ccccn2)cc(OC)c1OC` belongs 86%.

In the case of `Cc1cccc(NC(=O)c2c(Br)sc3c2CCCC3)c1`, the survival is 0% (active). Consider `Cc1ccc(NS(=O)(=O)c2ccc3[nH]c4c(c3c2)CCCCCC4)cc1`, for which the survival is 71%.

Take `CCSc1nc2ccc(C)cc2cc1C#N`: the survival was 111%.

In the case of `CCCCOC(=O)c1ccc(Nc2ncnc3c2cnn3-c2cccc(C)c2)cc1`, the survival was 88%. Take `CCOC(=O)c1cnc2ccc(OCC)cc2c1Nc1ccc(OCc2ccccc2Cl)cc1`: the survival is 5% (active).

Regarding `COc1ccc(-n2ccnc(NCc3ccc(C)cc3)c2=O)cc1OC`, the survival is 87%. As for `COc1ccc(Cl)c2sc(NC(=O)c3ccc(S(=O)(=O)N4CCCC4)cc3)nc12`, the survival is 73%. On to `CN(C)CCCNc1cc(N2CCN(C3CCCCC3)CC2)c2noc3c2c1C(=O)c1ccccc1-3`, for which the survival is 72%. The same measure for `COc1ccc(OCC(=O)OCc2cc(=O)n3cc(C)sc3n2)cc1`: 1% (active).

Take `CCn1c(=O)c2sccc2n2c(CCCC(=O)N3CCN(c4ccc(OC)cc4)CC3)nnc12`: the survival was 96%.

As to `Nc1cccc(Cl)c1N1CCOCC1`, the survival is 110%.

Regarding `COc1ccc(NC(=O)C2=C(C)Nc3ncnn3C2c2ccc[nH]2)cc1` (centres undefined), the survival is 83%.

Take `COc1ccccc1OCCn1c(C(C)Oc2ccccc2)nc2ccccc21` (centres undefined): the survival was 76%.

For the compound `Cc1ccsc1CN(C(=O)c1ccc(OCC(C)C)cc1)C1CCS(=O)(=O)C1` (centres undefined), the survival is 85%. The same measure for `CN(C)C(=O)c1ccc(N(C)S(=O)(=O)c2ccccc2)cc1`: 113%; for `COc1ccc(N(C(=O)COc2ccc(Br)cc2)S(=O)(=O)c2ccc(C)cc2)cc1`: 87%.

As for `Cc1ccc(C(=O)c2sc(Nc3ccc(F)cc3)c(C#N)c2N)cc1`, the survival was 108%. The same measure for `COc1cc(C)c(Cl)cc1S(=O)(=O)NCCc1c(C)[nH]c2ccccc12`: 73%. Take `CNC(=O)C1CCC(Cn2c(=O)c3sccc3n(CC(=O)NCc3ccccc3)c2=O)CC1` (centres undefined): the survival is 0% (active). Regarding `O=C(NCCc1ccccc1)C1CCN(c2ncnc3c2nc2n3CCCCC2)CC1`, the survival is -4% (active). For the compound `O=C(Nc1cc(-c2nc3cc(Cl)ccc3o2)ccc1Cl)c1cccs1`, the survival was 79%. For `CC1CCCN(C(=O)c2cc3c(Cl)nc4ccccc4c3s2)C1` (centres undefined), the survival was -2% (active). In the case of `On1c2c(c3c4nonc4ccc31)CCCC2`, the survival is 8% (active). The same measure for `O=C1OC(c2ccccc2)=C/C1=C/N1CCOCC1`: 116%; for `CCn1c(=O)cc(SCC(=O)NCc2cccc(Cl)c2)c2ccccc21`: 60%. Regarding `Cc1ccc(CNC(=O)C(=O)Nc2c3c(nn2-c2ccccc2)CSC3)cc1`, the survival was 82%. To `Cn1nnc2c(NCc3ccccc3)ncnc21` belongs 0% (active). The same measure for `CCC(Cc1ccccc1)NC(=O)c1csc2c1CCCCC2` (centres undefined): 120%. Take `O=c1c(S(=O)(=O)c2ccc(Cl)cc2)cn(Cc2ccc(F)cc2)c2ccc(F)cc12`: the survival is 130%. Take `O=C(CC1COc2ccccc2O1)NCc1ccccc1` (centres undefined): the survival was 105%. In the case of `COc1ccc(-c2cc3ccc(O)c(CN4CCCC4)c3oc2=O)cc1`, the survival was 124%. The same measure for `CC(=O)c1ccc(NC(=O)Cn2ncc3c(C)n(Cc4ccc(F)cc4)c(C)c3c2=O)cc1`: 74%; for `CCC(C)Cn1c(/C=C/c2ccccc2)nc2ccccc21` (centres undefined): 1% (active).

Turning to `O=C(OCc1cc(=O)n2nc(C3CC3)sc2n1)c1ccc(NC(=O)c2ccccc2Cl)cc1`, the survival was 99%.

In the case of `Cc1cc(=O)n(Cc2ccccc2)c2c1c(C)nn2-c1ccccc1`, the survival is 72%. The same measure for `CCc1ccccc1NS(=O)(=O)c1ccc2[nH]cc(C(=O)NC3CCCC3)c(=O)c2c1`: 42%; for `Cc1ccc(C)c(NC(=O)CSc2nc3ccccc3nc2N2CCOCC2)c1`: 76%; for `Cc1cc(C)c(C#N)c(NC2CCCCC2)n1`: 92%. Turning to `CCOc1ccccc1C(=O)N(Cc1cc(OC)c(OC)c(OC)c1)c1ccccn1`, the survival was 82%. In the case of `COc1ccc(CCC(=O)NCc2ccc3c(c2)CCN3C(=O)c2cccc(C)c2)cc1`, the survival is 67%.

With `CCOC(=O)c1c(Nc2ccc(OC)cc2)nnc(-c2ccccc2)c1-c1ccccc1`, the survival is 5% (active). As for `CC(C)c1ccc2occ(CC(=O)Nc3cccc(C(F)(F)F)c3)c2c1`, the survival was 0% (active). To `COc1ccc(-c2nc3c(c(SCC(=O)Nc4ccccc4F)n2)Cc2cc(C)ccc2O3)cc1` belongs 80%.

Turning to `C=CCn1c(SC(C)C)nc2sc3c(c2c1=O)CCCC3`, the survival was 108%. In the case of `CC(=O)N1SC(N)=NC1c1ccccc1` (centres undefined), the survival was 111%.

As for `CCCOc1ccc(-c2nc3ccccc3c(=O)o2)cc1`, the survival was 70%.

As for `COc1cccc(-c2nc(CS(=O)CC(=O)N3CCN(c4cccc(C(F)(F)F)c4)CC3)c(C)o2)c1` (centres undefined), the survival was -2% (active).

On to `CSc1cccc(NC(=O)C2CCN(S(=O)(=O)c3ccc4[nH]c(=O)ccc4c3)CC2)c1`, for which the survival is 101%. Take `CCc1ccccc1N(CC)C(=O)c1c(C)oc2ncn(C)c(=O)c12`: the survival was 71%. Take `CCc1ccc2ncc3c(-c4ccc(C)cc4)nn(CC(=O)NCc4ccccc4)c3c2c1`: the survival was 65%.

`Cc1ccnc(NCc2cccc3ccccc23)c1`: the survival is 115%.
